# Measured values: PubChem BioAssay (EPA / NIEHS)
# Active and inactive are the calls of the source. Rule for the calls: active = hit-call score of the fitted dose curve at least 0.9, where 1 is the maximum; inactive = score below 0.9.
# Read-out: Alkaline Phosphatase, Placental (ALPP) gene, ALPP (gene 250)
# Assay: LTEA_HepaRG_ALPP: Life Technologies and Expression Analysis (LTEA) Assay for Alkaline Phosphatase, Placental (ALPP) gene using HepaRG (AID 2283468);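 for AC50: ALPP transcript by TaqMan qRT-PCR normalized to ACTB GAPDH and POLR2A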
# Settings: mRNA level, 48 h; actives raise or lower the signal
# Method: LTEA_HepaRG is a cell based, multiplexed-readout assay that uses HepaRG, a human liver cell line, with measurements taken at 48 hours after chemical dosing on a 96-well plate.LTEA_HepaRG_ALPP is one of 102 assay component(s) measured in the LTEA HepaRG cell culture assay. It is a marker of Cell proliferation, survival, death.Data from the assay component LTEA_HepaRG_ALPP was analyzed into 1 endpoint. This assay endpoint, LTEA_HepaRG_ALPP, was analyzed with bidirectional fitting relative to DMSO as the negative control and baseline of activity. Using a type of inducible reporter, measures of mRNA induction for gain or loss-of-signal activity can be used to understand regulation of transcription factor activity. To generalize the intended target to other relatable targets, this assay endpoint is annotated to the phosphatase intended target family, where the subfamily is Cell proliferation, survival, death.
# A total of 1060 chemcials from the ToxCast library were tested in eight-point concentration-response experiments. Cell culture and cytotoxicity assays were conducted at Thermo Fisher Scientific's Custom Services facility (Madison, WI). A single lot of human HepaRG cells (Thermo Fisher Scientific, Frederick, MD) was used for the cell culture experiments. 96-well format collagen type I coated plates of human HepaRG cells were prepared using established methods. Briefly, cryopreserved HepaRG cells were thawed, plated at a density of approximately 100,000 cells/well in HepaRG Thaw, Plate, and General Purpose media (HPRG770, Thermo Fisher Scientific), and incubated for 48 hours. 0.5% DMSO was selected as vehicle control to balance the requisite need of DMSO in HepaRG cultures to maintain differentiation (for example, baseline metabolism, proportions of hepatocytes vs. cholangiocytes), while enabling further hepatic receptor pathway activation (for example, PXR and CAR) in response to chemical exposure. 48 hours after plating, the culture medium was replaced with HepaRG Serum-Free Incudtion Media. Cells were exposed to each test chemical in duplicate and maintained in CO2 incubators for another 48 hours. Chemical plates were thawed to room temperature and 200x concentrations of treatment groups were prepared. 8-point conentration-reponse curves were made with the highest exposure at 100 uM, followed by half-log dilutions, all in 0.5% DMSO. Each test plate contained variouse controls, induction positive controls (1mM phenobarbital), cytotoxicity positive controls ([…] aflatoxin B1), vehicle controls (0.5% DMSO), and total lysis controls (0.5% DMSO). Cell morphology images were taken using an Essen IncuCyte FLR automated microscope, with six 96-well plates imaged in about 24 minutes. Images were captured and exported and JPEG files. Spent culture media was transfered to black-well plates for the LDH assay, and remaining media was sorted at -80 C for later use. Cells were treated with RLT buffer and frozen until shipped for gene expression analysis. Total RNA was isolated from the cell suspension in 75 uL of Buffer RLT (Qiagen, Germantown, MD 20874) by Quintiles/Expression Analysis (Durham, NC) using a custom isolation procedure. Total RNA from each plate well was transferred to a preamplification plate. Fluidigm's 96.96 Dynamic ArrayTM (Fluidigm, Amsterdam, the Netherlands) technology was used for gene expression analyses by quantitative reverse transcription polymerase chain reaction (qRT-PCR, performed by Quintiles/Expression Analysis, Durham, NC)89. Standard TaqManTM Assays (Applied Biosystems/ThermoFisher Scientific, Foster City, CA) were used to assess the expression of 93 genes selected based on their selectivity and sensitivity to important hepatic receptors known to be modulated by environmental chemicals; importance in human hepatocyte functionality; and hepatotoxicity. […]
Structure (SMILES),outcome,AC50
COS(=O)(=O)OC,inactive,
C[C@]12CCC(=O)C=C1CC[C@@H]1[C@@H]2CC[C@@]2(C)[C@H]1CC[C@]2(C)O,,24.5 µM (active)
Cc1ccccc1CO[C@@H]1C[C@@]2(C(C)C)CC[C@]1(C)O2,inactive,
Clc1ccc(C(Cl)(Cl)Cl)cc1,inactive,
Clc1ccc(Cl)cc1,inactive,
CCC(C)(c1ccc(O)cc1)c1ccc(O)cc1,inactive,
O=C(O)C(F)(F)C(F)(F)C(F)(F)C(F)(F)C(F)(F)F,inactive,
CCOCCOC(C)=O,inactive,
Cc1cccc([N+](=O)[O-])c1,inactive,
CCCN(CCC)N=O,inactive,
CCOP(=S)(OCC)SCSC(C)(C)C,inactive,
CCCCCCCCCC[N+](C)(C)CCCCCCCCCC,,90.5 µM (active)
Cc1cccc(C)c1N,inactive,
C[C@]12CCC(=O)C=C1CC[C@@H]1[C@@H]2CC[C@]2(C)C(=O)CC[C@@H]12,,29.8 µM (active)
COc1ccc(O)c(C(C)(C)C)c1,inactive,
O=S(=O)(O)C(F)(F)C(F)(F)C(F)(F)C(F)(F)F,inactive,
CN(C)c1nc(=O)n(C2CCCCC2)c(=O)n1C,,12.5 µM (active)
Clc1ccc(C(c2ccccc2Cl)C(Cl)(Cl)Cl)cc1 (stereo not given),inactive,
Nn1cnnc1,inactive,
O=NN(c1ccccc1)c1ccccc1,,82.7 µM (active)

Structure (SMILES),outcome,AC50
C=CC(=O)NCNC(=O)C=C,inactive,
Cc1cc(-c2ccc(N)c(C)c2)ccc1N,inactive,
CC#Cc1cc(C)nc(Nc2ccccc2)n1,,50 µM (active)
O=C(O)C(F)(F)C(F)(F)C(F)(F)C(F)(F)C(F)(F)C(F)(F)C(F)(F)C(F)(F)C(F)(F)F,,68.1 µM (active)
Cc1ccccc1[N+](=O)[O-],inactive,
O=C(N[C@H]1CN2CCC1CC2)c1cc2ccoc2cn1,inactive,
NS(=O)(=O)C(F)(F)C(F)(F)C(F)(F)C(F)(F)C(F)(F)C(F)(F)C(F)(F)C(F)(F)F,inactive,
ClC1=C(Cl)[C@]2(Cl)[C@@H]3[C@@H](Cl)[C@H]4O[C@H]4[C@@H]3C1(Cl)C2(Cl)Cl,inactive,
O=C(NC(=O)c1c(F)cccc1F)Nc1cc(Cl)c(OC(F)(F)C(F)F)c(Cl)c1,inactive,
Nc1ccc(-c2ccc(N)cc2)cc1,inactive,
Cc1ccc(O)c(C)c1,inactive,
c1ccc(-c2ccccc2)cc1,inactive,
CC(C)(O)C(=O)Nc1ccc([N+](=O)[O-])c(C(F)(F)F)c1,,0.0354 µM (active)
Cc1cc2c3c(c1)C(c1ccccc1)=N[C@@H](NC(=O)c1ccncc1)C(=O)N3CC2,,10.3 µM (active)
CCC(=O)O[C@H]1CC[C@H]2[C@@H]3CCC4=CC(=O)CC[C@]4(C)[C@H]3CC[C@]12C,inactive,
ClC1=C(Cl)[C@]2(Cl)[C@@H]3[C@H]4C[C@H]([C@@H]5O[C@H]45)[C@@H]3[C@@]1(Cl)C2(Cl)Cl,inactive,
CCC(C)c1cc([N+](=O)[O-])cc([N+](=O)[O-])c1O (stereo not given),,1.58 µM (active)
CCC(C)(CC)c1cc(NC(=O)c2c(OC)cccc2OC)on1,inactive,
Oc1ccc(Cl)cc1Cl,inactive,
O=S(=O)(O)C(F)(F)C(F)(F)C(F)(F)C(F)(F)C(F)(F)C(F)(F)F,inactive,
